Legend:
Experiment in all cases: PBM binding z-score (relative to random genomic background probes); higher = stronger binding; sequences stand for … in GC…GCGATTGACAGCGTAGAATGAAGG
[1] = tested on: FXR:RXRa (NR concentration 270 nM, RXRa partner concentration 90 nM)
In short: (§1)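 Regression normalization was applied to scanned fluorescence from custom Agilent 4×180K protein-binding microarrays. Before scanning, arrays were incubated 1 h with ligand-free nuclear receptor dimers, and binding was detected with antibodies against each partner (one per run). Binding z-scores use the random background probes as reference.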

[2] = tested on: LXRa:RXRa (NR concentration 270 nM, RXRa partner concentration 90 nM)
In short: as §1

[3] = tested on: LXRa homodimer (NR concentration 270 nM)
In short: as §1

[4] = tested on: LXRb:RXRa (NR concentration 270 nM, RXRa partner concentration 90 nM)
In short: as §1

[5] = tested on: LXRb homodimer (NR concentration 270 nM)
In short: as §1

[6] = tested on: PPARa:RXRa (NR concentration 270 nM, RXRa partner concentration 90 nM)
In short: as §1

[7] = tested on: PPARg:RXRa (NR concentration 180 nM, RXRa partner concentration 90 nM)
In short: as §1

[8] = tested on: PPARg:RXRa 270nM:90nM, anti-RXR (NR concentration 270 nM, RXRa partner concentration 90 nM)
In short: as §1

[9] = tested on: PPARg:RXRa 30nM:10nM, anti-RXR (NR concentration 30 nM, RXRa partner concentration 10 nM)
In short: as §1

[10] = tested on: PPARg:RXRa 90nM:30nM, anti-RXR (NR concentration 90 nM, RXRa partner concentration 30 nM)
In short: as §1

[11] = tested on: PPARg:RXRa DBDmut IVT, anti-RXR (DBD mutation: RXRa K156A/R161A, NR concentration 270 nM, RXRa partner concentration 90 nM)
In short: as §1

[12] = tested on: PPARg:RXRa IVT, anti-PPARg (NR concentration 270 nM, RXRa partner concentration 90 nM)
In short: as §1

[13] = tested on: PPARg DBDmut:RXRa IVT, anti-PPARg (DBD mutation: PPARg1 K132A/R137A, NR concentration 270 nM, RXRa partner concentration 90 nM)
In short: as §1

[14] = tested on: PPARg DBDmut IVT, anti-PPARg (DBD mutation: PPARg1 K132A/R137A, NR concentration 270 nM)
In short: as §1

[15] = tested on: PPARg homodimer (NR concentration 180 nM)
In short: as §1

[16] = tested on: PXR:RXRa (NR concentration 270 nM, RXRa partner concentration 90 nM)
In short: as §1

[17] = tested on: PXR homodimer (NR concentration 270 nM)
In short: as §1

[18] = tested on: RARa:RXR (NR concentration 270 nM, RXRa partner concentration 90 nM)
In short: as §1

[19] = tested on: RARa homodimer (NR concentration 270 nM)
In short: as §1

[20] = tested on: RARb:RXRa (NR concentration 270 nM, RXRa partner concentration 90 nM)
In short: as §1

Sequence	PBM binding z-score [1]	PBM binding z-score [2]	PBM binding z-score [3]	PBM binding z-score [4]	PBM binding z-score [5]	PBM binding z-score [6]	PBM binding z-score [7]	PBM binding z-score [8]	PBM binding z-score [9]	PBM binding z-score [10]	PBM binding z-score [11]	PBM binding z-score [12]	PBM binding z-score [13]	PBM binding z-score [14]	PBM binding z-score [15]	PBM binding z-score [16]	PBM binding z-score [17]	PBM binding z-score [18]	PBM binding z-score [19]	PBM binding z-score [20]
TAGCCTAGGTCAGATCGGGCCAGTATTCGCTATA	2.53	1.19	-0.155	0.7	-0.147	1.71	0.0951	0.687	-0.284	-0.025	0.568	1.66	-0.683	-1.02	0.109	1.28	-0.946	0.894	-0.762	3.14
ATATGTAGGTTACATCCGCGTCATTCAGGCTATG	0.387	1.31	0.198	0.733	0.789	3.15	4.94	3.92	1.86	3.52	7.33	7.28	2.01	1.99	0.907	0.229	0.0394	0.412	0.447	0.941
GCTATTAGTTGAAAAGGCAACCGAATGATTCTCG	-0.25	-0.013	-0.222	-0.163	-0.383	0.216	0.532	1.07	0.168	0.651	-0.116	-0.52	0.324	0.295	1.02	-0.0791	0.363	0.226	0.557	0.109
ATCTCTAGGTAAAGTTCAGTGCAAGATCGATAGA	1.53	2.29	2.02	1.43	0.722	2.52	3.48	4.48	2.63	4.43	2.92	2.81	0.415	1.22	2.51	2.32	1.67	1.49	1.38	2.78
TAGCCGAGGTCATTGGGCCAGTATAGTACGCATC	7.32	5.83	2.5	5.28	1.76	6.2	6.77	6.15	3.26	5.02	2.68	4.59	-0.49	0.82	2.28	5.5	2.28	4.87	0.0596	4.78
TCTCGGAGGCCACGAAGGTCAGAGCTTTCCAGAG	0.966	1.34	-0.257	1.25	-1.36	2.21	0.256	1.82	1.63	1.54	1.55	1.81	-1.16	-1.03	0.239	2.19	0.613	2.29	-1.17	3.38
CGTCCAAGGTAATAGGAGGTCAGTGAAGACAGAT	1.29	5.47	3.58	2.99	-0.518	2.14	0.506	0.791	-0.301	0.264	0.553	1.63	0.188	-0.16	1.61	2.8	0.938	2.15	1.12	2.23
